These results are taken from PubChem BioAssay (NCI).

The panel holds about 83,000 compounds, 20% with a hit somewhere; the sample as a whole holds those more often.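 For each line, cells grew in 96-well plates with the test compound present at a single concentration for 48 hours.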 A number with no mark means an inactive call. Active and inactive are the calls of the source.

In the test the test system is T-47D breast. Nature of the test: NCI-60 one-dose screen, 48 h (100 = growth as untreated, 0 = no growth, -100 = all killed). Particulars: 10 µM unless noted. Here is the method:
Growth inhibition of the T-47D human tumor cell line is measured as a screen for anti-cancer activity. Cells are grown in 96 well plates and exposed to the test compound for 48 hours. Compounds are tested at a single concentration, which is 10^-5 M for most compounds. The reported endpoint is percent growth (GI% or GIPRCNT), where numbers from 0 - 100% represent growth inhibition, and numbers from -100% - 0 represent cell death. For example, a value of 40 represents 60% growth inhibition. A value of 0 means no net growth occurred over the course of the experiment. A value of -40 indicates 40% of cells at the beginning of the experiment died by the end of the experiment. A value of -100 means all cells are dead at the end of the experiment.
NCI-60 Human Tumor Cell Lines Screen was performed using the standard one-dose NCI protocol, which is described in more detail at https://dtp.cancer.gov/discovery_development/nci-60/default.htm.
Compounds with GIPRCNT values below 10 were considered active. Activity score was based on GIPRCNT using the following formula: […]
Score is 0 for GIPRCNT values of 100 or above, 50 for GIPRCNT values of 0, and 100 for GIPRCNT values of -100.
On to `COc1ccc(Nc2nccc(Nc3ccc4[nH]ncc4c3)n2)cc1`, for which the growth is -3.74% (active).

Regarding `Cc1ccc2nc(/C=C/c3ccc(N(C)C)cc3)cc(C)c2c1`, the growth was 34.7%.

As for `Cn1cc(-c2nc(-c3c[nH]c4ccncc34)cs2)c2cc(F)ccc21`, the growth was -52.2% (active).

Turning to `O=C(COc1ccc(/C=C2\Oc3ccccc3C2=O)cc1)Nc1nccs1`, the growth was 115%.

With `O=c1oc2ccccc2cc1-c1nn(-c2ccccc2)cc1/C=N/Nc1nc(-c2ccccc2)c(N=Nc2ccccc2)s1`, the growth was 57.4%.

For the compound `CNC(=O)c1cc(Oc2ccc3nc(NC(=O)NC(C)C)sc3c2)ccn1`, the growth was 64.3%.

On to `FC(F)(F)c1cccc(-c2nnn(Cc3cc(-c4cccc(Cl)c4)no3)n2)c1`, for which the growth is 108%.

In the case of `CCCN1C(=O)N(CCC)C2C1NC(=S)N2/N=C/C=C/c1ccccc1OC` (stereo not given), the growth is 40.3%.

Take `Cc1ccc(C23CCC(=O)N2CCc2cncn23)cc1` (stereo not given): the growth is 91.2%.

Regarding `Nc1n[nH]c2cccc(C#Cc3cccc(C(=O)Nc4ccc(Cl)c(C(F)(F)F)c4)c3)c12`, the growth is 33.5%.

Turning to `Cc1nn(-c2ccccc2)c(Oc2ccccc2)c1/C=N/NC(=O)Cn1c(=O)sc2ccccc21`, the growth is 14.7%.

For `COc1ccccc1NC(=O)n1c(=O)cc(C)c2ccc(O)cc21`, the growth was 99.8%.

Turning to `CCN=c1sc2c(n1NC(=O)c1cc3ccc1CCc1ccc(cc1)CC3)C(=O)c1ccccc1C2=O`, the growth is -19.8% (active).

`C#CCOc1cccc(-c2ncnc3cc(NC(=O)CCl)ccc23)c1`: the growth was -33.8% (active).

Turning to `CCCCCN(CCCCC)CC(O)c1c(Cl)ccc2ccccc12` (stereo not given), the growth was 69%.

For the compound `C(CCCSC1=NCCN1)CCSC1=NCCN1`, the growth was 101%.

Take `CCOC(=O)C1=C(C)N(C)C(=O)N(C)C1c1ccccc1` (stereo not given): the growth is 96.3%.

Regarding `N#Cc1c(-c2ccc(Cl)cc2)nc(NN=Cc2cccc(Cl)c2)nc1N1CCOCC1`, the growth is 76.6%.

`CC(C)=CC(=O)C1C(=O)c2ccccc2C1=O`: the growth was 97.3%.

As for `CCN(CC)CCCC(Nc1c2ccc(Cl)cc2nc2ccc(OC)cc12)c1ccncc1` (stereo not given), the growth was 113%.

With `c1ccc2c(-c3cnn4cc(-c5ccc(N6CCNCC6)cc5)cnc34)ccnc2c1`, the growth was -45.9% (active).

As for `COC(=O)c1nc(-c2ccc(C)cc2)oc1N1CCOCC1`, the growth was 87.3%.

Take `COc1ccc(-c2nc(SCCC(C)C)nc(N/N=C(/C)c3ccc(N)cc3)c2C#N)cc1`: the growth was 85%.

`COc1ccccc1/C=C/C1=C(C)CCC(c2ccccc2OC)C1C` (stereo not given): the growth is 61.9%.

Take `CO[C@H]1/C=C/O[C@@]2(C)Oc3c(C)c(O)c4c(O)c(c5c(nc6cc(C)ccn65)c4c3C2=O)NC(=O)/C(C)=C\C=C\[C@H](C)[C@H](O)[C@@H](C)C(O)[C@@H](C)[C@H](OC(C)=O)[C@@H]1C` (stereo not given in full): the growth is -5.36% (active).

With `COc1ccc(NC(=O)c2sc3nc(C)c(C(=O)c4ccccc4)cc3c2N)cc1`, the growth was 91%.

Take `O=C(/C=C\c1ccc(O)c(O)c1)c1ccccc1O`: the growth was 67%.

`CCCc1cc(CCC)n2nc(N)nc2n1`: the growth was 110%.

With `O=C1CCc2c(sc3[nH]c(=S)n(-c4cc(C(F)(F)F)cc(C(F)(F)F)c4)c(=O)c23)C1`, the growth was -34.6% (active).

On to `COc1ccc2c(c1)c(-c1nc(-c3cn(C)c4ccncc34)cs1)cn2C`, for which the growth is 95.7%.

Turning to `O=C(Nc1ccccc1)Nc1ccccc1CNc1nc(Nc2ccc(OCCN3CCCC3)cc2)ncc1Cl`, the growth is 55.7%.

Turning to `COc1cc2ncnc(Nc3ccc(S(=O)(=O)Nc4cc(C)on4)cc3)c2cc1OCCCN1CCOCC1`, the growth is 84.4%.

Take `Cn1cc(-c2ccc3occ(-c4cccc(-c5ccncc5)c4)c3n2)cn1`: the growth was -6.42% (active).

Take `Clc1nc(N2CCC[N+]3(CC2)CC[N+]2(CCCNCC2)CC3)nc(N2CCC[N+]3(CC2)CC[N+]2(CCCNCC2)CC3)n1` (stereo not given): the growth was 95%.

For the compound `c1ccc2[nH]c(-c3ccc(-c4nccc5c4[nH]c4ccccc45)cc3)nc2c1`, the growth is 34.4%.

For `CN1CCN(Cn2nc(-c3cc(Cl)cc(Cl)c3Cl)oc2=S)CC1`, the growth is 98.9%.

In the case of `Oc1cccc(-c2nc(-c3n[nH]c(=S)n3-c3ccccc3)cc3c2[nH]c2ccccc23)c1`, the growth is 47.7%.

In the case of `Cn1cc(-c2ccc3c(Nc4cccc(NC(=O)Nc5cccc(F)c5)c4)ncnc3c2)cn1`, the growth was 21.5%.

As to `COc1cc(CNC(=O)CCCC/C=C/C(C)C)ccc1OCc1cn(-c2ccc(C(F)(F)F)cc2)nn1`, the growth was 70.2%.

For the compound `O=C(Nc1ncc(Cc2cc(C(F)(F)F)ccc2Cl)s1)C(=S)N1CCOCC1`, the growth is 73.9%.
